# Data taken from PubChem BioAssay AID2550 (Johns Hopkins Ion Channel Center, 2010).
# The whole screen tested about 310,000 compounds, of which about 380 (0.12%) were called active.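 Rule for the calls: active = B-score of the integrated fluorescence ratio above library mean plus 3 SD, and starting fluorescence ratio within library mean plus 5 SD; inactive = the rest.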 This excerpt belongs to a sample that is enriched for actives.
# Target: Short transient receptor potential channel 6 (Mus musculus) (UniProt Q61143)
# Sequence (Q61143 whole entry, looked up): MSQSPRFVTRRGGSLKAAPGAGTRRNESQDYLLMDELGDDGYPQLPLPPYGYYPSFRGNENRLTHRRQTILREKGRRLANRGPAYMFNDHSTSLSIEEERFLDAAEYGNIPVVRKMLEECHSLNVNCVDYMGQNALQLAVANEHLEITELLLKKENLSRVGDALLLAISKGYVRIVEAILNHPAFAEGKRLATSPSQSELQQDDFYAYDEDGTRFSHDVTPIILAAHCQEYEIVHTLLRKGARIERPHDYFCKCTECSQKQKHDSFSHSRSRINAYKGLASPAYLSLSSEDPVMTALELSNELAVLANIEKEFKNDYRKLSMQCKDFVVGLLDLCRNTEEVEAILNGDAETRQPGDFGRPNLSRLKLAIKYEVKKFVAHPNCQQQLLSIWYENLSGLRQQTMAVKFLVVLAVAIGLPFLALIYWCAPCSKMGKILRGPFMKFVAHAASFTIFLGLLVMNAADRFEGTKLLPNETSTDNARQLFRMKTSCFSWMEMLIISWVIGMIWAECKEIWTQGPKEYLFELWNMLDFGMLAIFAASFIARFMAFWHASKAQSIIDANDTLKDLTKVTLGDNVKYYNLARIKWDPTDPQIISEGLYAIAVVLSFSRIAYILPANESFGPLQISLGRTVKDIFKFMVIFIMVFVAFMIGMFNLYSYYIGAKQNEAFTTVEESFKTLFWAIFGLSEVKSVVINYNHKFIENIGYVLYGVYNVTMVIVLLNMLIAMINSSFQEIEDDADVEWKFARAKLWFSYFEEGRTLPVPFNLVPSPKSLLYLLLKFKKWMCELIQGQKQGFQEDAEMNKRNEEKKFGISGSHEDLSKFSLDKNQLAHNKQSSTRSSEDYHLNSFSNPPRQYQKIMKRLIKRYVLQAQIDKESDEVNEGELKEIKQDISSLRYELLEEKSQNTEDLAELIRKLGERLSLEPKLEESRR
# Experiment: mouse TRPC6 channel activators, primary screen, cell-based, HEK293, membrane potential dye (AID 2550);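 note: higher score means more depolarization so channel activation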
# Details: HEK293-TRPC6 membrane potential dye fluorescence, at 10 µM; hits give high values
row,SMILES,B-score
1,O=C(Nc1ccccc1Cl)c1ccccc1S(=O)(=O)c1ccccc1[N+](=O)[O-],inactive
2,O=C1C2C3C=CC(C4CC34)C2C(=O)N1/N=C/c1ccc(-c2ccccc2[N+](=O)[O-])o1 (configuration not stated),inactive
3,CCOCCCN(C)C1CCN(C(=O)c2oc3ccccc3c2NC(=O)Cc2cccc([N+](=O)[O-])c2)CC1,inactive
4,CN1C(C(=O)NCC2CC2)CC2Cn3c(nc4ccccc43)C21 (configuration not stated),inactive
5,COc1cc(OC)c(C2=NOC(C(=O)Nc3c(C)n(C)n(-c4ccccc4)c3=O)C2)cc1Cl (configuration not stated),inactive
6,CC(=O)Nc1ccc(CN2CCC(Oc3ccc(C(=O)N4CCCC4)cc3)CC2)cc1,inactive
7,CN(C)c1ccnc2sc(C(=O)c3ccccc3)c(N)c12,inactive
8,COc1ccccc1CN1CCN(C(c2ccccc2)c2ccccc2)CC1,inactive
9,Cc1cc(C)cc(C(=O)N(CCc2ccccc2)C2=CC3CCC(C2)N3C)c1 (configuration not stated),inactive
10,CCOc1ccc(NC(=O)CN(C)CC(=O)Nc2cccc(Cl)c2C)cc1OCC,inactive
11,Nc1[nH][nH]c(=O)c1N=Nc1ccc2c(c1)OCO2,inactive
12,O=[N+]([O-])c1cc(Cl)cc(/C=N/NC(=S)Nc2cc(S(=O)(=O)N3CCOCC3)ccc2Cl)c1O,inactive
13,O=S(=O)(NC(=S)Nc1ccccc1)c1ccc(F)cc1,inactive
14,CN1CCN(CCCCOc2ccccc2-c2ccccc2)CC1,inactive
15,O=C(CN1C2=NCCN2c2ccccc21)c1cccs1,inactive
16,N#Cc1ccc(-c2ccc(Cl)cc2)nc1Oc1ccc(F)cc1,inactive
17,O=C(COc1ccc(S(=O)(=O)N2CCOCC2)cc1Cl)N1CCOCC1,inactive
18,CN1CCN(c2cc3c(cc2F)c(=O)c(C(=O)O)cn3CCF)CC1,inactive
19,CCOC(=O)N1CCC(O)(c2cc(C)c(C)cc2C)CC1,inactive
20,COC(=O)[C@@H](Cc1ccccc1)NC(=O)NCCc1ccccc1,inactive
21,O=C(c1ccc(Cl)cc1)n1cnc2ccccc21,inactive
22,COCC1CCN(C(=O)C2CCC(=O)N(Cc3cccc(C(F)(F)F)c3)C2)CC1 (configuration not stated),inactive
23,Cc1ccc(S(=O)(=O)/N=C(\CN2CCOCC2)N2CCOCC2)cc1,inactive

row,SMILES,B-score
1,CC1(C)OC(=O)C(=CSc2ccc(C(C)(C)C)cc2)C(=O)O1,inactive
2,CC(C)(C)NCc1cc(Br)ccc1OC1CCCC1,inactive
3,CC(C)(C)n1nnnc1C(c1ccccc1F)N1CCN(C(=O)c2ccco2)CC1 (configuration not stated),inactive
4,CCn1cc(/C=C2/SC(=S)NC2=O)c(C)n1,inactive
5,CCOc1ccc(-c2c(C)n([O-])c3c([n+]2=O)CCCC3)cc1,inactive
6,C=CCN1C(=NC(=O)COc2ccccc2)SC2CS(=O)(=O)CC21 (configuration not stated),inactive
7,O=C(O)CC(Cn1cnnn1)c1ccccc1 (configuration not stated),inactive
8,CCOc1ccc(NC(=O)C2CCN(C(=O)N3CCOc4ccccc43)CC2)cc1,inactive
9,CCOC(=O)N1CCN(C(=O)CSc2nc(=O)n3cccc(C)c3n2)CC1,inactive
10,COc1cccc(C2c3[nH]c4ccccc4c3CCN2Cc2cccc(C)n2)c1 (configuration not stated),inactive
11,Cc1cccc(CCNS(=O)(=O)c2ccc3c(c2)NC(=O)CO3)c1,inactive
12,CN1CCN(/N=C/c2ccc(C#N)cc2)CC1,inactive
13,CCc1ccccc1OCC(=O)Nc1ccc2c(c1)OCCO2,inactive
14,Cc1c(S(=O)(=O)NC(C)c2ccccc2)c(=O)n(C)c(=O)n1C (configuration not stated),inactive
15,CCC1OC(c2ccc([N+](=O)[O-])cc2)=Nc2ccccc21 (configuration not stated),inactive
16,O=C(Nc1cc(-c2nn(CC(=O)N3CCCCC3)c(=O)c3ccccc23)ccc1N1CCOCC1)c1ccc(Cl)cc1,inactive
17,O=c1c2ccccc2cnn1Cc1n[nH]c(=S)n1-c1ccccc1F,inactive
18,CN(C)C(CNC(=O)c1ccc(S(=O)(=O)NCc2ccco2)cc1)c1ccccc1 (configuration not stated),inactive
19,Cc1ccc(C)c(-c2nnc(NC(=O)CS(=O)(=O)c3ccccc3)o2)c1,inactive
20,COc1ccccc1N1CCN(C(=O)c2ccc(NC3=NC4CS(=O)(=O)CC4S3)cc2)CC1 (configuration not stated),inactive
21,CCCCc1c(O)nc2n(c1=O)CCS2,inactive
22,CCCN(CCc1ccccc1)C1CCc2c(O)cccc2C1 (configuration not stated),16.8 (active)
23,COc1ccc(-c2nnc(NC(=O)CS(=O)(=O)c3ccc(Cl)cc3)o2)c(OC)c1,13.4 (active)

row,SMILES,B-score
1,CCCCN=C(N)/C(C(=O)OCC)=C(\O)c1ccc(OC)cc1,inactive
2,Cc1cccc(N2CCN(C(c3ccc(N(C)C)cc3)c3nnnn3C(C)(C)C)CC2)c1C (configuration not stated),inactive
3,CCc1ccc(C2C(C#N)=C(N)N(N3CCOCC3)C3=C2C(=O)CC(C)(C)C3)s1 (configuration not stated),inactive
4,CCOCCCNCc1ccc(OCc2ccc(F)cc2)c(OC)c1,inactive
5,Cc1ccccc1-n1nnnc1SCCCC(=O)c1ccc(F)cc1,inactive
6,CN(C(=O)CC(NC(=O)c1ccccc1)(c1ccccc1)c1ccccc1)c1ccccc1,inactive
7,CN(c1ccccc1)c1ccc(/C=c2\s/c(=C(/C#N)C(=O)C(C)(C)C)n(Cc3ccco3)c2=O)cc1,33.3 (active)
8,CCOC(=O)CC1C(=O)NCCN1c1nc2c(C)cccn2c(=O)c1/C=C1\SC(=S)N(C(C)CC)C1=O (configuration not stated),26.7 (active)
9,C=CCc1ccc(OCCOc2cccc(/C=N/n3cnnc3)c2)c(OC)c1,inactive
10,CC1CCCCC1NC(=O)CSc1nnc(-c2ccncc2)n1CCCN(C)C (configuration not stated),inactive
11,CCOC1CCCCC1NS(=O)(=O)c1ccc(Cl)cc1 (configuration not stated),inactive
12,Oc1ccc(CNc2ccccc2O)cc1,inactive
13,COc1cc(CNCCN(C)C)ccc1OCc1c(F)cccc1Cl,12.5 (active)
14,O=C(N/N=C/c1ccc(Cl)c(Cl)c1)c1ccc2nc[nH]c2c1,inactive
15,CC(=O)N1N=C(c2ccncc2)OC1(Cc1ccccc1)Cc1ccccc1,inactive
16,CCOC(=O)/C(N=Nc1cc(C(=O)O)cc(C(=O)O)c1)=C(\O)CCl,inactive
17,Cc1nn(C)c(C)c1S(=O)(=O)N1CCC(CO)(Cc2ccc(Cl)cc2)CC1,inactive
18,CCO[C@@H]1OC(C(=O)NC2CC2)=C[C@H](C)[C@H]1CCCO,inactive
19,O=C(NCc1ccccc1)C(c1ccco1)N(C(=O)c1csnn1)c1ccccc1F (configuration not stated),inactive
20,CCO/C=C1\C(=O)N(c2ccc(OCC)cc2)C(=O)c2ccccc21,inactive
21,FC(F)(F)c1cccc(-c2cc3ccccc3nc2N2CCCC2)c1,inactive
